Laboratory results as given in PubChem BioAssay (EPA / NIEHS).
Inconclusive results are not listed. Calls of active or inactive are those of the source. Rule for the calls: active = hit-call score of the fitted dose curve at least 0.9, where 1 is the maximum; inconclusive = response in the unintended direction; inactive = score below 0.9.

Test: CCTE_Harrill_HTTr_CellCount_MCF7: CCTE's Cell Proliferation Assessment for the High-Throughput Transcriptomics (HTTr) Platform, Harrill Lab (AID 2284012);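 note: cells exposed to compound for six hours; intended direction is loss of nuclei count meaning fewer cells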
Outline: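 Cell count from high-content imaging of Hoechst-labeled nuclei serves as viability/growth readout. Chemicals were applied to MCF-7 cells in eight concentrations for six hours, with fitting in both directions relative to DMSO.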

outcome, inactive:
On1ccccc1=S
CCn1nc(Cc2ccccc2)cc1C1CCN(C[C@H]2C[C@H](N(C)[C@@H](C(=O)O)C(C)C)C[C@@H]2c2cccc(F)c2)CC1
CC(C)c1cccc(C(C)C)c1N1C(=O)c2ccc(O)cc2C1=O
CC[C@H]1CC[C@H](NCc2cc3c(cc2OC)[C@H]2C[C@H]2C(=O)N3C)[C@H](c2ccccc2)N1
O=P(OC(CCl)CCl)(OC(CCl)CCl)OC(CCl)CCl
CC[C@H]1OC(=O)[C@H](C)[C@@H](O[C@H]2C[C@@](C)(OC)[C@@H](O)[C@H](C)O2)[C@H](C)[C@@H](O[C@@H]2O[C@H](C)C[C@H](N(C)C)[C@H]2O)[C@](C)(O)C[C@@H](C)C(=O)[C@H](C)[C@@H](O)[C@]1(C)O
Cn1c(=O)c2c(ncn2C)n(C)c1=O
Cn1cnc([N+](=O)[O-])c1Sc1ncnc2nc[nH]c12
Cc1c(-c2cccnc2)c2ccccc2n1CCCCC(=O)O
CCOC(=O)COc1ccc2c(c1)CC(NCC(O)c1cccc(Cl)c1)CC2 (configuration not stated)
CC(C)=CCC/C(C)=C/CO
O=C(O)CCN(C1(C(=O)NO)CCCC1)S(=O)(=O)c1ccc(Oc2ccc(F)cc2)cc1
